The campaign covered roughly 310,000 compounds. About 14,000 (4.5%) showed an effect of 50% or more. Effects have a minus sign here. The sample as a whole holds a higher share of strong results than the screen did.
target: human ether-à-go-go-related gene (hERG) potassium channel (human, UniProt Q12809); assay: primary screen, population patch clamp on CHO cells stably expressing hERG; higher = less effect of the substance
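Further: peak tail current of the secondary pulse compared with the same well before compound.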

Sequence of human ether-à-go-go-related gene (hERG) potassium channel (Q12809 whole entry, looked up): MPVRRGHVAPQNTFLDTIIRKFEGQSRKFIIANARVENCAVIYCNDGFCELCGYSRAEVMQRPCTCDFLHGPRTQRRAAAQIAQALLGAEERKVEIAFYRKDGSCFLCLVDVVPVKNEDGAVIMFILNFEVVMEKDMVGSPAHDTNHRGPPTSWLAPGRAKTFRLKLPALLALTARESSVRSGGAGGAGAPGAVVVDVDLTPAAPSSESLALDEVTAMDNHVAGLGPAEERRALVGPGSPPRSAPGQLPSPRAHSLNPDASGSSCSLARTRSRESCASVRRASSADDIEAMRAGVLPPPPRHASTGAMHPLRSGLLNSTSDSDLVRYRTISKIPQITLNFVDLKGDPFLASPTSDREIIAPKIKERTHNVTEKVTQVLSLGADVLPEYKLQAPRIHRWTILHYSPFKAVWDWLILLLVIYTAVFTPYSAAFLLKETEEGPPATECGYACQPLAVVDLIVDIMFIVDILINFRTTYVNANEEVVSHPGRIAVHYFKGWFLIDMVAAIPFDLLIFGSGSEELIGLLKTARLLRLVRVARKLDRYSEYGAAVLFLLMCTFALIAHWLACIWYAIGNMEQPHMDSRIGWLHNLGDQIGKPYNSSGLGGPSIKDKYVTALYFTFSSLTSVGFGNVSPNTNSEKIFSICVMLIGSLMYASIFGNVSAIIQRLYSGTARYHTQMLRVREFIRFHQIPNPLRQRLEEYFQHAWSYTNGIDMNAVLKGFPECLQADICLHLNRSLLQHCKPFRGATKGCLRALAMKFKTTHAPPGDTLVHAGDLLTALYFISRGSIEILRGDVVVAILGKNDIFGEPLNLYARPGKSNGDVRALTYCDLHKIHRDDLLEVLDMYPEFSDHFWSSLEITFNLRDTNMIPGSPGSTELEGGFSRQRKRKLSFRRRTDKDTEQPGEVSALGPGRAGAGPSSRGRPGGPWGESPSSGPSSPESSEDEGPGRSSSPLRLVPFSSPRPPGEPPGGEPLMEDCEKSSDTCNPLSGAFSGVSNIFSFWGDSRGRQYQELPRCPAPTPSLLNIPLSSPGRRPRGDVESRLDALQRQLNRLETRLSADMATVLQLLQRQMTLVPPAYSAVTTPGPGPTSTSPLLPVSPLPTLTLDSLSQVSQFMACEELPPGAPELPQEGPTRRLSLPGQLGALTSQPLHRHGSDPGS

SMILES | hERG current change (%, negative = inhibition) at 10uM [%]
O=C(O)c1cc2c(cc1NC(=O)c1c(F)cccc1Cl)OCCCO2 | 5.08
O=C(c1ccc(Cl)cc1)N1CCC(C(=O)N2CCN(c3ncccn3)CC2)CC1 | -56.6
CCCCn1c(SC(C)C(=O)c2ccc(OC)cc2)nc2cc(S(N)(=O)=O)ccc21 (centres unmarked) | -18.1
CCC(Oc1ccccc1)C(=O)N(Cc1ccccc1)c1ccccn1 (centres unmarked) | -6.96
CCN(CC)CCNC(=O)c1[nH]c2ccc(OCc3ccccc3)cc2c1C | -74.6
O=C1C=C(Nc2ccc(Cl)cc2)CC(c2ccc(Cl)cc2)C1 (centres unmarked) | -2.27
O=C(Cc1ccc(Br)cc1)N1CCOCC1 | 13.6
Cc1cc(C)cc(OCC(=O)NCC2CCCO2)c1 (centres unmarked) | -11.8
Cc1ccc(SCC(=O)NC2CC2)cc1 | 13.3
O=[N+]([O-])c1ccc(SCCc2cc[nH+]cc2)cc1.[Cl-] | -53.7
CCc1sc(C(=O)N2CCN(CC(=O)Nc3cccc(F)c3)CC2)cc1C | -65
COc1ccc2c(COC(=O)CNC(=O)C34CC5CC(CC(C5)C3)C4)cc(=O)oc2c1 | -31.4
Cc1ccsc1C(=O)NCc1ccc(Cl)cc1 | 11.1
CCCn1c(C(Cc2ccccc2)NC(=O)COC)nc2ccccc21 (centres unmarked) | 2.2
O=c1c2ccccc2nc(/C=C/c2ccc([N+](=O)[O-])cc2)n1CCCO | -57.4
OCCN1CCN(CC#CCC(c2ccccc2)c2ccccc2)CC1 | -22.9
O=C(CNCc1ccccn1)Nc1cc(C(F)(F)F)ccc1N1CCOCC1.O=C(O)C(=O)O | -57.5
Cc1cccc(OCC(=O)O/N=C(\N)Cc2ccc([N+](=O)[O-])cc2)c1 | -32.5
Cl.OC(COc1ccc(Cl)c2ccccc12)CN1CCN(c2ccccn2)CC1 (centres unmarked) | -21.9
O=C1C=C(NCc2ccc(Cl)cc2)CC(c2ccco2)C1 (centres unmarked) | -82.2
Cc1[nH]n(-c2ccc([N+](=O)[O-])cc2)c(=O)c1C=NCCc1ccc(S(N)(=O)=O)cc1 | 10.7
COc1ccc(-c2cc(C(F)(F)F)n3nc(C(=O)N4CCN5CCCC5C4)cc3n2)cc1OC (centres unmarked) | -64.4

SMILES | hERG current change (%, negative = inhibition) at 10uM [%]
CCN(CC)S(=O)(=O)c1cc(NC(=O)c2cc([N+](=O)[O-])ccc2N2CCOCC2)ccc1C | -20.5
O=C(Cc1ccccc1)N/N=C/c1ccc(OCC(=O)Nc2ccccc2)cc1 | -14.2
CC1(OC(=O)CCc2ccccc2)C(=O)C=C2C=C(c3ccc(C#N)cc3)N(Cc3ccco3)C=C2C1=O (centres unmarked) | -38.9
COc1cc2nc(CN3CCN(S(=O)(=O)c4c(F)cccc4F)CC3)[nH]c(=O)c2cc1OC | -33.4
Oc1ccc(-c2ccccc2)cc1CN1CCCCCC1 | -52.1
Cc1onc(-c2c(Cl)cccc2Cl)c1NC(=O)NNc1ccccn1 | -11.7
Cc1nc(SCC(=O)NCc2ccco2)c2c(C)c(C)sc2n1 | -2.85
S=C(NCCCc1ccccc1)Nc1ccc(Br)cc1 | 17.9
CN1CCN(C(=O)Nc2cccc(-c3ccccc3)c2)CC1 | -3.63
COc1cc(COCC(O)CN2CCN(Cc3ccccc3)CC2)cc(OC)c1OC.Cl (centres unmarked) | -39.1
CNC(=O)COc1ccc2oc3c(c2c1)CCCC3 | 9.14
COCC1CCN(C(=O)C2CCN(c3nc(-c4ccccc4)nc4c3CCC4)CC2)C1 (centres unmarked) | -76.5
Cc1cccc(NC(=O)C(=O)C2C(=O)Nc3ccccc32)c1 (centres unmarked) | 4.05
COc1ccc(-c2nc3c(s2)CN(S(C)(=O)=O)CC3)cc1OC | 15.2
CC(C)(C)C(=O)/C=C(\N)c1ccncc1 | 1.74
O=c1[nH]c(CSc2nc3ccccc3[nH]2)nc2c1cnn2-c1ccccc1 | -17.6
CCOC(=O)N1CCN(Cc2nc3cc([N+](=O)[O-])ccc3n2CC)CC1 | -51.9
CCCCCn1c(NCc2ccco2)nc2ccccc21 | -74.8
CCCCCCC1NC(C(=O)O)CS1 (centres unmarked) | -0.451
Cn1c(CCN2CCOCC2)nc2cc(NC(=O)COc3ccc([N+](=O)[O-])cc3)ccc21 | -21.1
Cc1cccc(NC(=O)N(Cc2cc3cc(C)ccc3[nH]c2=O)CC2COCCO2)c1 (centres unmarked) | 6.43
CS(=O)(=O)N1CCc2cc(S(=O)(=O)N3CCCCC3)ccc21 | -14.8
